Measured values taken from PubChem BioAssay (Tox21).
Records with an inconclusive call do not appear. Active and inactive are the calls of the source. Unless noted, the call rests on the fitted dose curve; in most records, active means well fitted curve in the direction sought with a large enough effect in the repeat runs; inconclusive means weak or mixed curves; inactive means no such curve, though single readings can be large; an effect the other way counts as inactive or inconclusive.

How the values were obtained:
[1] = qHTS assay to identify aromatase inhibitors - cell viability counter screen (AID 743084);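 further: cells stimulated with testosterone during compound exposure; nearly all actives have a fitted effect of over 55% in size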
[2] = biological target: Aryl hydrocarbon receptor (Homo sapiens) (UniProt P35869); experiment: qHTS assay to identify small molecule that activate the aryl hydrocarbon receptor (AhR) signaling pathway (AID 743085);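 further: HG2L7.5c1 human HepG2 liver cells with stably integrated DRE-driven firefly reporter; series mostly up to about 70 µM; nearly all actives have a fitted effect of over 15% in size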
Chain of Aryl hydrocarbon receptor (Homo sapiens) (P35869 whole entry, looked up): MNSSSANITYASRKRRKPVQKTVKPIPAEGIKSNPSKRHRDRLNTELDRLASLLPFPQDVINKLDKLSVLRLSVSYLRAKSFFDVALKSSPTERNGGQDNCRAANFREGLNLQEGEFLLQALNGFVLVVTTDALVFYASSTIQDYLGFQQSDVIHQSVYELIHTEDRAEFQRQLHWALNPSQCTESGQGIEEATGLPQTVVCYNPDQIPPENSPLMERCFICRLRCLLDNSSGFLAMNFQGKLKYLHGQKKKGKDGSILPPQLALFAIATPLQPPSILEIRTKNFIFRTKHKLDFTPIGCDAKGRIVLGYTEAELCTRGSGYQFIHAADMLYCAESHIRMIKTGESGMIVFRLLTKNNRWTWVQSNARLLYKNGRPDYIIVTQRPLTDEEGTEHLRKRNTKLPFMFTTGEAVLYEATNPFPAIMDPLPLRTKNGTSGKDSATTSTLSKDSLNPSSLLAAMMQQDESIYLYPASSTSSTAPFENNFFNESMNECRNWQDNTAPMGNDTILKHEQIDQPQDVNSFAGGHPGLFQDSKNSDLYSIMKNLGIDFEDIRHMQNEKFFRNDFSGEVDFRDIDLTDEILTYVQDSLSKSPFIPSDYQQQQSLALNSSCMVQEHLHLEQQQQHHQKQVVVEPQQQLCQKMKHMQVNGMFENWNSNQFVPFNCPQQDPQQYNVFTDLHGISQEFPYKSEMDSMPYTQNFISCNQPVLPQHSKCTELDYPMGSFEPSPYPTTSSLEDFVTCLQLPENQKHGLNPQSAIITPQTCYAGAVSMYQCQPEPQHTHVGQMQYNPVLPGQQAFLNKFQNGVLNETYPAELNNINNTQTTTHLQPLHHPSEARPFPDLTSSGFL
Outline: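 Reporter assay in engineered HepG2 line HG2L7.5c1, whose plasmid carries twenty dioxin responsive elements upstream of firefly luciferase. Treatment lasted 24 h at 37C; ONE-Glo luminescence gauged induction.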

[3] = qHTS assay to identify small molecule that activate the aryl hydrocarbon receptor (AhR) signaling pathway - cell viability counter screen (AID 743086);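 further: HepG2 liver cells carrying the AhR DRE luciferase reporter; series mostly up to about 70 µM; nearly all actives have a fitted effect of over 45% in size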
Outline: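 HepG2-AhR-luc (HG2L7.5c1) cells, 4000/well, were preincubated 5 h at 37C, exposed to compound in qHTS format for 24 hr at 37C, then given CellTiter-Fluor for 30 min; viability was read as fluorescence in the reporter wells.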

[4] = biological target: Peroxisome proliferator-activated receptor gamma (Homo sapiens) (UniProt P37231); experiment: qHTS assay to identify small molecule agonists of the peroxisome proliferator-activated receptor gamma (PPARg) signaling pathway (AID 743094; active means well fitted activation curve with a large enough effect in the signal ratio in the repeat runs, not every such curve was filed as active; the % refers to the signal ratio)
Chain of Peroxisome proliferator-activated receptor gamma (Homo sapiens) (P37231 whole entry, looked up): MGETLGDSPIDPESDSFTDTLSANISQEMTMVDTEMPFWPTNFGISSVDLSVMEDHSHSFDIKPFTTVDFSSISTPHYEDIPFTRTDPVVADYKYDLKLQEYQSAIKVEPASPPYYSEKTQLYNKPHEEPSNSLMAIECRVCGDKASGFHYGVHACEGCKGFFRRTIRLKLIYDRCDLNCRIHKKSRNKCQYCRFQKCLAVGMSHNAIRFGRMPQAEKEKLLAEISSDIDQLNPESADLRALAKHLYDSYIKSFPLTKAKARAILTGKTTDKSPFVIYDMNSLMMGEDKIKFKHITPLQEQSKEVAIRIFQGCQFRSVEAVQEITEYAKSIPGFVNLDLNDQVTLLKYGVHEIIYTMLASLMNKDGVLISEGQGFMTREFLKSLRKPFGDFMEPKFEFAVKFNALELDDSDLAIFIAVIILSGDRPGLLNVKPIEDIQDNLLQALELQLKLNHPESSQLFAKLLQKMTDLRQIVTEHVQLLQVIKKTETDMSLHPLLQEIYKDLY
Outline: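 Quantitative HTS agonist mode: stable HEK293H line with UAS-beta-lactamase reporter under PPARg control, 17 h compound exposure at 37C, fluorescence after 1 h FRET substrate loading at room temperature.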

[5] = biological target: Peroxisome proliferator-activated receptor gamma (Homo sapiens) (UniProt P37231); experiment: qHTS assay to identify small molecule antagonists of the peroxisome proliferator-activated receptor gamma (PPARg) signaling pathway (AID 743191; calls by dose curve; further: series mostly up to about 63 µM; nearly all actives have a fitted effect of over 30% in size)
Outline: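 GeneBLAzer PPARg UAS-bla HEK293H cells carrying a UAS-driven beta-lactamase reporter were plated at 3000 cells/well, preincubated 5 h at 37C, then given compound for 17 h at 37C; LiveBLAzer B/G FRET substrate was read after 1 h at room temperature.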

[6] = qHTS assay to identify small molecule antagonists of the peroxisome proliferator-activated receptor gamma (PPARg) signaling pathway - cell viability counter screen (AID 743194); further: nearly all actives have a fitted effect of over 55% in size
Outline: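 PPARg-UAS-bla HEK293H cells were plated, rested 5 h at 37 C, then treated with compounds plus rosiglitazone (50 nM final) for 17 h at 37 C; viability was then read by CellTiter-Glo luminescence after 30 min at room temperature.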

[7] = qHTS assay for small molecule agonists of the antioxidant response element (ARE) signaling pathway (AID 743202; active means well fitted activation curve with a large enough effect in the signal ratio in the repeat runs, not every such curve was filed as active; the % refers to the signal ratio)
Outline: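 Read-out: LiveBLAzer B/G FRET substrate fluorescence after 2 h at room temperature, following 16 h compound treatment at 37 C of HepG2 cells carrying an ARE-driven beta-lactamase reporter.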

[8] = qHTS assay for small molecule agonists of the antioxidant response element (ARE) signaling pathway - cell viability counter screen (AID 743203; calls by dose curve; further: nearly all actives have a fitted effect of over 55% in size)
Outline: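 Seeded at 2,000 cells/well, ARE-bla HepG2 cells were incubated 5 hrs before compound addition. After 16 hrs of treatment at 37C with 5% CO2, CellTiter-Glo reagent was added and luminescence read 30 min later.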

[9] = qHTS assay for small molecule activators of the heat shock response signaling pathway - cell viability counter screen (AID 743209); further: nearly all actives have a fitted effect of over 50% in size
Outline: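 First, HSE-bla HeLa cells were seeded at 1500 cells/well and kept overnight at 37 C. Next, compounds were pinned in and incubated 5 h. After the FRET substrate step, CellTiter-Glo was added and luminescence read 30 min later.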

[10] = biological target: Peroxisome proliferator-activated receptor delta (Homo sapiens) (UniProt Q03181); experiment: qHTS assay to identify small molecule agonists of the peroxisome proliferator-activated receptor delta (PPARd) signaling pathway (AID 743212; calls by dose curve)
Chain of Peroxisome proliferator-activated receptor delta (Homo sapiens) (Q03181 whole entry, looked up): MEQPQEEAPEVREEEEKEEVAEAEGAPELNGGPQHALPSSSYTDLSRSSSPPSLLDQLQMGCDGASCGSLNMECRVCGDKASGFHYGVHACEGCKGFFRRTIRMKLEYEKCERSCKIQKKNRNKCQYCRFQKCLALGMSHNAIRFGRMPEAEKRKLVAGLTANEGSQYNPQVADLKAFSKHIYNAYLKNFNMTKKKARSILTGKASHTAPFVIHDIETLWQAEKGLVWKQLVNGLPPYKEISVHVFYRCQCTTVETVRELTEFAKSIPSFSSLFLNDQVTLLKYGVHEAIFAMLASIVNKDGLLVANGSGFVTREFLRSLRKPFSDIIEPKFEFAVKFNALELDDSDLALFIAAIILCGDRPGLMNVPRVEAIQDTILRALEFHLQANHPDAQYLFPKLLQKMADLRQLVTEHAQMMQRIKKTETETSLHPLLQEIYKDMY
Outline: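 GeneBLAzer PPARd UAS-bla HEK293H cells (beta-lactamase reporter under UAS control), plated and rested 5 h at 37 C, then exposed to compounds in DMSO at 37 C; LiveBLAzer B/G FRET substrate added, 2 h room temperature, fluorescence read.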

[11] = qHTS assay to identify small molecule antagonists of the peroxisome proliferator-activated receptor delta (PPARd) signaling pathway - cell viability counter screen (AID 743213); further: nearly all actives have a fitted effect of over 50% in size
Outline: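 Luminescence from CellTiter-Glo, added after the bla read and incubated 30 min at room temperature, gives viability of HEK293H PPARd-bla cells exposed to compounds for 17 h at 37 C with 300 nM L165041.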

[12] = biological target: Peroxisome proliferator-activated receptor delta (Homo sapiens) (UniProt Q03181); experiment: qHTS assay to identify small molecule antagonists of the peroxisome proliferator-activated receptor delta (PPARd) signaling pathway (AID 743215; active means well fitted inhibition curve with a large enough effect in the signal ratio in the repeat runs, not every such curve was filed as active; the % refers to the signal ratio;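 further: cells stimulated with agonist L165041 at 300 nM final during compound exposure; series mostly up to about 62 µM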)
Outline: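 Inhibition of L165041-driven (300 nM final) PPARd signaling is scored in HEK293H UAS-bla cells. Exposure lasts 17 h at 37 C; beta-lactamase activity is then read by FRET substrate fluorescence after 2 h at room temperature.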

[13] = qHTS assay to identify small molecule agonists of the farnesoid-X-receptor (FXR) signaling pathway - cell viability counter screen (AID 743218); further: nearly all actives have a fitted effect of over 45% in size
Outline: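 Cytotoxicity counter-screen run in parallel, same wells: FXR-UAS-bla HEK 293T cells dosed 16 h at 37 C, viability read by CellTiter-Glo luminescence after 30 min at room temperature.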

[14] = qHTS assay to identify small molecule antagonists of the farnesoid-X-receptor (FXR) signaling pathway - cell viability counter screen (AID 743221; active means well fitted cell-killing curve with a large enough effect in the repeat runs, not every such curve was filed as active; further: nearly all actives have a fitted effect of over 50% in size)
Outline: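 CellTiter-Glo, 30 min RT, luminescence; same wells as the LiveBLAzer FRET read. Cells: FXR-UAS-bla HEK 293T. Treatment: compound with chenodeoxycholic acid 50 uM final, 16 h at 37 C.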

[15] = biological target: Vitamin D3 receptor (Homo sapiens) (UniProt P11473); experiment: qHTS assay to identify small molecule agonists of the vitamin D receptor (VDR) signaling pathway (AID 743222; calls by dose curve)
Chain of Vitamin D3 receptor (Homo sapiens) (P11473 whole entry, looked up): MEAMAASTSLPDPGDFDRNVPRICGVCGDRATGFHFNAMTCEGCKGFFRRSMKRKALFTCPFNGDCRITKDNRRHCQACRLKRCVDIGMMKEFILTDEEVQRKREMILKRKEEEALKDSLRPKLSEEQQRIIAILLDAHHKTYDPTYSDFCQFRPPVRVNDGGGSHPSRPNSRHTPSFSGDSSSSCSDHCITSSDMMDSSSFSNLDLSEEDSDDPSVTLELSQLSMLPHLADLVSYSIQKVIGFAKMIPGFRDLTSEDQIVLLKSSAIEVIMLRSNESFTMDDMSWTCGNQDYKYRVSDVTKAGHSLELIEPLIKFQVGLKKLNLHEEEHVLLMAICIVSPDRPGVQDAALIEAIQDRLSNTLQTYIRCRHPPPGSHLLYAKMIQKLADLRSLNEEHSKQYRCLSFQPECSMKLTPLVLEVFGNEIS
Outline: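 Quantitative HTS agonist-mode screen: compounds in DMSO were pin-transferred onto VDR-bla cells and incubated 16 h at 37C, 5% CO2. Reporter activity was detected with LiveBLAzer B/G FRET substrate after 2 h at room temperature.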

[16] = biological target: Vitamin D3 receptor (Homo sapiens) (UniProt P11473); experiment: qHTS assay to identify small molecule antagonists of the vitamin D receptor (VDR) signaling pathway (AID 743223; active means well fitted inhibition curve with a large enough effect in the signal ratio in the repeat runs, not every such curve was filed as active; the % refers to the signal ratio)
Outline: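 After VDR-bla cells are plated and left 4 h at 37C, DMSO-dissolved compounds and 3 nM (final) calcitriol agonist are added. Incubation continues 16 h at 37C; FRET beta-lactamase substrate then develops 2 h at room temperature.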

[17] = qHTS assay for small molecule activators of the heat shock response signaling pathway (AID 743210; active means well fitted activation curve with a large enough effect in the signal ratio in the repeat runs, with a control signal flat, not every such curve was filed as active; the % refers to the signal ratio; further: series mostly up to about 63 µM)
Outline: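 HSE-bla HeLa cells (beta-lactamase reporter under heat shock response elements) were exposed to compounds for 5 h at 37 C, then loaded with LiveBLAzer B/G FRET substrate for 2.5 h at room temperature before fluorescence reading.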

[18] = qHTS assay to identify small molecule agonists of the peroxisome proliferator-activated receptor delta (PPARd) signaling pathway - cell viability counter screen (AID 743211); further: nearly all actives have a fitted effect of over 55% in size
Outline: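 Multiplexed format: after the 2 h room-temperature LiveBLAzer B/G FRET step, CellTiter-Glo was added to the same wells. Luminescence after 30 min gave cell viability; compound exposure was 17 h at 37C.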

[19] = biological target: Bile acid receptor (Homo sapiens) (UniProt Q96RI1); experiment: qHTS assay to identify small molecule antagonists of the farnesoid-X-receptor (FXR) signaling pathway (AID 743217; active means well fitted inhibition curve with a large enough effect in the signal ratio in the repeat runs, not every such curve was filed as active; the % refers to the signal ratio)
Chain of Bile acid receptor (Homo sapiens) (Q96RI1 whole entry, looked up): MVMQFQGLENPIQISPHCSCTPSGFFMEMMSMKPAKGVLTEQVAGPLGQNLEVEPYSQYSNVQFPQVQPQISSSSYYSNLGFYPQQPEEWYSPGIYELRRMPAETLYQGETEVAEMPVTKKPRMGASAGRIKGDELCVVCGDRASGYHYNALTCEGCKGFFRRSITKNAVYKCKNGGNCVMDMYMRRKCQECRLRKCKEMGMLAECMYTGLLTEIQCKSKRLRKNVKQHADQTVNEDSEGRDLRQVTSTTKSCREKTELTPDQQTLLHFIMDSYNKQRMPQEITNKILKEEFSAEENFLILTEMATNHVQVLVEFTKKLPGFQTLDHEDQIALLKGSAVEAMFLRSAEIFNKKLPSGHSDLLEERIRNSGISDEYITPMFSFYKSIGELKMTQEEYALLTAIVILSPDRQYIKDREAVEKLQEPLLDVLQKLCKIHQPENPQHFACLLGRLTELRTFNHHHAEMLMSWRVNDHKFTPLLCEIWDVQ
Outline: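 Antagonist mode against 50 uM (final) chenodeoxycholic acid stimulation in FXR-bla HEK 293T cells, 16 h at 37 °C. Inhibition detected as reduced beta-lactamase activity via LiveBLAzer B/G FRET fluorescence after 2 h at room temperature.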

[20] = biological target: Bile acid receptor (Homo sapiens) (UniProt Q96RI1); experiment: qHTS assay to identify small molecule agonists of the farnesoid-X-receptor (FXR) signaling pathway (AID 743220; active means well fitted activation curve with a large enough effect in the signal ratio in the repeat runs, not every such curve was filed as active; the % refers to the signal ratio)
Outline: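 Beta-lactamase reporter under UAS control in GeneBLAzer FXR HEK 293T cells (5000/well) measured with LiveBLAzer FRET substrate after 2 h at room temperature. Compound exposure lasted 16 h at 37C.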
On the % scale 0 is the no-effect control and ±100 the full control effect.

CNC(=O)CN(CCN(CCN(CC(=O)[O-])CC(=O)NC)CC(=O)[O-])CC(=O)[O-].O.[Gd+3]
inactive: Potency [1] | Potency [2] | Potency [3] | Potency [4] | Potency [5] | Potency [6] | Potency [7] | Potency [8] | Potency [9] | Potency [10] | Potency [11] | Potency [12] | Potency [13] | Potency [14] | Potency [15] | outcome [16]

O=C(NCCO[N+](=O)[O-])c1cccnc1
inactive: Potency [1] | Potency [2] | Potency [3] | Potency [4] | Potency [5] | Potency [6] | Potency [7] | Potency [8] | Potency [17] | Potency [18] | Potency [10] | Potency [11] | Potency [12] | Potency [13] | Potency [14] | Potency [15] | outcome [16]

O=C(O)CNCC(=O)O
inactive: activity change, negative = cytotoxicity [1] -0.604% [at 8.47 µM] | activation [2] 1.31% [at 8.47 µM] | viability change, negative = cytotoxic [3] -0.209% [at 8.47 µM] | activation [4] 0.605% [at 7.08 µM] | ratio activity, negative = inhibition [5] 11.9% [at 5.95 µM] | activity change, negative = cytotoxicity [6] 0.536% [at 5.95 µM] | activation [7] -1.79% [at 8.36 µM] | viability change, negative = cytotoxic [8] 1.43% [at 8.36 µM] | activity change, negative = cytotoxicity [9] 4.62% [at 5.95 µM] | activation [17] -0.342% [at 5.95 µM] | activity change, negative = cytotoxicity [18] -8.65% [at 5.95 µM] | activation [10] 11.6% [at 5.95 µM] | viability change, negative = cytotoxic [11] -5.77% [at 6.26 µM] | ratio activity, negative = inhibition [12] -0.396% [at 6.26 µM] | activity change, negative = inhibition [19] -18.1% [at 5.95 µM] | viability change, negative = cytotoxic [13] -1.74% [at 5.95 µM] | activation [20] 1.91% [at 5.95 µM] | activity change, negative = cytotoxicity [14] -4.51% [at 5.95 µM] | activation [15] 4.1% [at 6.01 µM]

CCO[Si](CCCCl)(OCC)OCC
inactive: Potency [1] | Potency [2] | Potency [3] | Potency [4] | Potency [5] | Potency [6] | Potency [7] | Potency [8] | Potency [9] | Potency [17] | Potency [10] | Potency [11] | Potency [12] | Potency [13] | Potency [14]

CCCCCCCCCCCCN1CCCCCC1=O
inactive: Potency [1] | Potency [2] | Potency [3] | Potency [4] | Potency [5] | Potency [6] | Potency [8] | Potency [18] | Potency [10] | Potency [11] | Potency [19] | Potency [13] | Potency [20] | Potency [15]

Nc1cccc([N+](=O)[O-])c1
inactive: Potency [1] | Potency [2] | Potency [3] | Potency [4] | Potency [5] | Potency [6] | Potency [8] | Potency [17] | Potency [18] | Potency [10] | Potency [11] | Potency [12] | Potency [19] | Potency [13] | Potency [20] | Potency [14]

CCOc1ccc(N)c([N+](=O)[O-])c1
inactive: Potency [1] | Potency [2] | Potency [3] | Potency [4] | Potency [5] | Potency [6] | Potency [8] | Potency [9] | Potency [17] | Potency [10] | Potency [11] | Potency [12] | Potency [13] | Potency [14] | Potency [15] | outcome [16]

C=C1[C@H]2CC[C@@H]3[C@H]2C(C)(C)CCC[C@]13C
inactive: Potency [1] | Potency [2] | Potency [3] | Potency [4] | Potency [6] | Potency [7] | Potency [8] | Potency [9] | Potency [17] | Potency [18] | Potency [10] | Potency [11] | Potency [12] | Potency [19] | Potency [13] | Potency [20] | Potency [14]
